Test results published in PubChem BioAssay AID1259415 (National Center for Advancing Translational Sciences (NCATS), 2018).
About 18,000 (4.4%) of roughly 410,000 compounds were called active. About 7% were inconclusive and are not listed. For the sample, actives were picked, then their nearest neighbours and some compounds at random. Values without a mark were called inactive. Rule as the data show it: active = activity change below about -60%; inconclusive = no clear call, values can overlap the other calls; inactive = above about -39%.

Test: qHTS Assay for inhibitors of the human cytomegalovirus (HCMV)
Details: HFF cells, HCMV-luciferase reporter, 72 h; at 57.5 µM; active compounds read low
In short: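 Inhibition of viral replication was scored as loss of reporter luminescence in HFFs infected with HCMV-luciferase (MOI 1 PFU/cell) for 72 h; compounds tested at 2 doses, normalized to buffer and Salinomycin controls.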
% is scaled to controls: 0 for no effect and ±100 for the full control effect.

Row | SMILES | activity change, negative = inhibition
1 | Cc1cc(C)cc(NC(=O)Cn2nc(N3CCN(c4ccccc4)CC3)ccc2=O)c1 | -10.6%
2 | Cc1ccc(S(=O)(=O)n2nc(C)c(S(=O)(=O)N3CCCCCC3)c2C)cc1 | 1.89%
3 | Cn1cc(-c2ccccc2)cc(C#N)c1=O | -1.91%
4 | Cc1c(Cl)c([N+](=O)[O-])nn1CCCC(=O)NC(C)c1ccccc1 (stereo not given) | 46.9%
5 | CCOc1cc(N2CCOCC2)c(OCC)cc1NC(=O)COc1cccc2cccnc12 | -104% (active)
6 | CCCCNS(=O)(=O)CCNCc1ccccc1OC | -20.1%
7 | O=C(CSc1oc(-c2ccc(F)cc2)nc1S(=O)(=O)c1ccc(Br)cc1)NC1CCCCC1 | 5.22%
8 | CCOC(=O)c1cc2c(=O)n3ccccc3nc2n(CC2CCCO2)c1=NC(=O)c1ccccc1F (stereo not given) | 5.02%
9 | O=C(C1CCN(S(=O)(=O)c2cnc[nH]2)CC1)N1CCN(Cc2ccc3c(c2)OCO3)CC1 | 9.71%
10 | COCC(C)N=CC1=C(O)CC(C)(C)CC1=O (stereo not given) | 36.9%
11 | C=CCNC(=S)NNc1ncnc2sc3c(c12)CC(C)(C)OC3 | -105% (active)
12 | COc1cccc(C(=O)NCc2ccc3c(c2)CCN3C(=O)c2ccncc2)c1 | 8.47%
13 | Cc1ccccc1CNC(=O)c1ccc(NC(=O)N2CCCCc3ccccc32)cc1 | -4.65%
14 | CC(C)CC(NS(=O)(=O)c1ccc2c(c1)oc(=O)n2C)C(=O)NCc1ccccc1Cl (stereo not given) | -14.5%
15 | Cc1ccc(CCNC(=O)c2ccc(CNS(=O)(=O)c3ccc(C)cc3)cc2)cc1 | -11.4%
16 | COc1ccccc1C(=O)OCc1cc(=O)n2nc(-c3cccs3)sc2n1 | 7.8%
17 | CCC1(C)CC(=O)c2c(ccc3oc(C(=O)Nc4ccc(C(C)=O)cc4)c(C)c23)O1 (stereo not given) | -8.87%
18 | COc1ccc(CCNC(=O)CCc2c(C)nc3c(c(C)nn3-c3ccc(C)c(C)c3)c2C)c(OC)c1OC | 22.2%
19 | Cc1cccc(NC(=O)c2ccc(COc3ccccc3[N+](=O)[O-])o2)n1 | -4.62%
20 | CCOC(=O)c1c(C)[nH]c(CCC(=O)Nc2ccc(OC)c(OC)c2)c1C | 41.8%
21 | CCOC(=O)c1ccc(NC(=O)CC2C(=O)N(c3ccccc3)C(=O)N2Cc2cccs2)cc1 (stereo not given) | 16.8%
22 | COc1ccccc1CNC(=O)c1ccccc1NC(=O)c1nsc2ccccc12 | 12.6%
23 | Cn1cnc(S(=O)(=O)Nc2ccc3c(c2)OCCO3)c1 | 30.3%
24 | Cc1cccc(NC(=O)N2CCCCCC2)c1C | 57.9%
25 | O=S(=O)(NCCc1ccc(F)cc1)c1cccc2cccnc12 | -31.1%
26 | Cc1ccc(S(=O)(=O)NCC(=O)OCC(=O)N2CCc3ccccc32)cc1 | -5.73%
27 | COc1ccccc1CNS(=O)(=O)c1ccc(C)cc1 | -4.42%
28 | OC[C@@H]1CN(Cc2ccncc2)C[C@H](n2cnc3c(N4CCN(c5ccccc5)CC4)ncnc32)O1 | -88% (active)

Row | SMILES | activity change, negative = inhibition
29 | CCOc1ccc(NC(=O)Cn2c(=O)n(CCCC(=O)NCc3ccc4c(c3)OCO4)c(=O)c3ccccc32)cc1 | 22.9%
30 | COc1cc(OC)c(NC(=O)c2cnc(N3CCCC3)nc2C)cc1Cl | -14.2%
31 | COc1ccc(Cn2c(-c3ccc(Cl)cc3)c[n+]3ccccc23)cc1 | -95.3% (active)
32 | CC(=O)c1ccc(OCC(=O)N(C)C2CCS(=O)(=O)C2)cc1 (stereo not given) | -17%
33 | CCOc1ccc(/C(O)=C2/C(=O)C(=O)N(Cc3cccnc3)C2c2ccc(N(C)C)cc2)c(C)c1 (stereo not given) | 19.8%
34 | Cc1oc2ccc(O)c(CN3CCOCC3)c2c1C(=O)Nc1cccc(Cl)c1C | 0.476%
35 | CNC(=O)/C(=C\C=C\c1ccccc1)NC(=O)c1ccc([N+](=O)[O-])cc1 | 45.3%
36 | Cc1ccc(N2CC(NC(=O)Cc3cccs3)CC2=O)cc1 (stereo not given) | 76%
37 | Cc1ccc(C)c(N2CCN(S(=O)(=O)c3c(C)[nH]c(C)c3C(=O)N3CCCC3)CC2)c1 | -31.6%
38 | O=C1c2cccc3cccc(c23)N1CN1CCN(c2ccccn2)CC1 | 16%
39 | CCOC(=O)c1sc(/N=C/C2=C(O)CC(C)(C)CC2=O)c(C(=O)OCC)c1C | -33.1%
40 | CN(Cc1ccccc1)S(=O)(=O)c1ccc(F)c(C(=O)Nc2cccc(Cl)c2Cl)c1 | 6.47%
41 | Cc1oc2ccc(O)c(CN3CCC(C)CC3)c2c1C(=O)Nc1ccccc1 | -68.4% (active)
42 | Cc1nn(C(=O)c2c(F)cccc2F)c(C)c1S(=O)(=O)N1CCOCC1 | 9.99%
43 | COc1cnc(-c2ccccn2)nc1Oc1ccc(C(C)(C)C)cc1 | -82.7% (active)
44 | CCOc1ccc(C(CCc2ccccc2)NC(=O)c2ccc(OC)c(OC)c2)cc1OCC (stereo not given) | 37%
45 | Cc1ccc2sc(N(Cc3cccnc3)C(=O)C3COc4ccccc4O3)nc2c1C (stereo not given) | 0%
46 | COc1cccc(N2CC(NC(=O)/C=C\c3ccccc3)CC2=O)c1 (stereo not given) | 81.9%
47 | Cc1cccc(C(C)C)c1NC(=O)C(NS(=O)(=O)c1cccc2nsnc12)c1ccccc1 (stereo not given) | -12.4%
48 | CCOc1ccccc1CNC(=O)Nc1cn(CC(C)C)c(=O)c2ccccc12 | -2.27%
49 | COc1ccc(NC(=O)CN2C(=O)C(c3ccccc3)=NC23CCCCCC3)cc1OC | -13.9%
50 | CCC(CC)C(=O)N1CCc2cc(OC)c(OC)cc2C1COc1ccc(F)cc1 (stereo not given) | -15.5%
51 | CCCN(CC(=O)Nc1ccccc1C)C(=O)c1ccc2[nH]c3c(c2c1)CC(C)CC3 (stereo not given) | -61.3% (active)
52 | CCCC1=Nc2cc(C(=O)NCc3ccco3)ccc2Sc2ccccc21 | -69.1% (active)
53 | CC(=O)Nc1ccc(S(=O)(=O)N2CCN(c3ccccc3)CC2)cc1 | -20.6%
54 | CC(=O)Nc1cccc(NC(=O)CSc2nccn2Cc2ccc3c(c2)OCO3)c1 | -12.3%
55 | COc1ccc(NC(=O)CN(C)C(=O)c2cc(C3CC3)nn2-c2ccccc2)cc1 | -100% (active)
